Test results published in the supplement of paper PMC10849652.
About 7,900 targets were measured; listed, in parts, are those with a hit and a random draw of the rest. About 0.6% of all pairs of compound and target were hits. A number with no mark means an inactive call.

What was measured:
Assay in all cases: log2 fold change, soluble protein after heating vs DMSO (PISA); higher = thermal stabilisation; K562 cells, 10 uM, 30 min; active = over 0.2 and 3.5 SD of the protein, either way, in both replicates (recomputed)
[1] = compound: COC1=CC=C(C=C1)CN2C=CC3=C2C=C(C=C3)C(=O)NO
Procedure, shortened: (§1)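 Soluble protein was defined as the supernatant after 21,000xg for 90 min. It came from K562 cells at 2×10^6 cells/mL given 10 μM compound for 30 min, heated in aliquots for 3 min across 48°C-58°C, pooled, and extracted in PBS with 0.5% NP-40 at 4°C, and was quantified by TMTpro 16plex LC-MS/MS with equalised channel sums. Thermal stability against control samples, from duplicates, is reported as log2 fold change.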

[2] = compound: CON(C)C(=O)N1N=C(c2cc(F)ccc2F)S[C@@]1(CCCN)c1ccccc1 [filanesib]
Procedure, shortened: as §1

[3] = compound: CO[C@H]1C[C@@H]2CC[C@@H](C)[C@@](O)(O2)C(=O)C(=O)N2CCCC[C@H]2C(=O)O[C@H]([C@H](C)C[C@@H]2CC[C@H](n3cnnn3)[C@H](OC)C2)CC(=O)[C@H](C)/C=C(\C)[C@@H](O)[C@@H](OC)C(=O)[C@H](C)C[C@H](C)/C=C/C=C/C=C/1C [zotarolimus]
Procedure, shortened: as §1

[4] = compound: COc1cc(C(=O)O)ccc1NC(=O)[C@@H]1N[C@@H](CC(C)(C)C)[C@](C#N)(c2ccc(Cl)cc2F)[C@H]1c1cccc(Cl)c1F [idasanutlin]
Procedure, shortened: as §1

[5] = compound: COc1cc(Nc2ncc3c(n2)-c2ccc(Cl)cc2C(c2c(F)cccc2OC)=NC3)ccc1C(=O)O [alisertib]
Procedure, shortened: as §1

[6] = compound: COc1cc2nc(-c3cc(F)ccc3O)nc(N[C@@H]3CNC[C@H]3C(C)(C)O)c2cc1OC
Procedure, shortened: as §1

[7] = compound: COc1cc2ncnc(Nc3ccc(F)c(Cl)c3)c2cc1OCCCN1CCOCC1 [gefitinib]
Procedure, shortened: as §1

[8] = compound: COc1cccc2cc(-c3nc([C@H]4CC[C@H](C(=O)O)CC4)n4ncnc(N)c34)[nH]c12
Procedure, shortened: as §1

[9] = compound: CS(=O)(=O)CCNCc1ccc(-c2ccc3ncnc(Nc4ccc(OCc5cccc(F)c5)c(Cl)c4)c3c2)o1 [lapatinib]
Procedure, shortened: as §1

[10] = compound: CS(=O)(=O)N1CCN(Cc2cc3nc(-c4cccc5[nH]ncc45)nc(N4CCOCC4)c3s2)CC1 [pictilisib]
Procedure, shortened: as §1

[11] = compound: CS(=O)(=O)c1ccc(-c2cnc(N)c(C(=O)Nc3ccccc3)n2)cc1
Procedure, shortened: as §1

[12] = compound: C[C@@H](Oc1cc(-c2cnn(C3CCNCC3)c2)cnc1N)c1c(Cl)ccc(F)c1Cl [crizotinib]
Procedure, shortened: as §1

[13] = compound: C[C@@H]1COCCN1C2=NC(=NC(=C2)C3(CC3)S(=O)(=O)C)C4=C5C=CNC5=CC=C4
Procedure, shortened: as §1

[14] = compound: C[C@H](C1=CC=C(C=C1)C(=O)NC2=C3C=CNC3=NC=C2)N
Procedure, shortened: as §1

[15] = compound: C[C@H](Nc1ncnc2nc[nH]c12)c1cc2cccc(Cl)c2c(=O)n1-c1ccccc1 [duvelisib]
Procedure, shortened: as §1

[16] = compound: Cc1cc(Nc2cc(CN3CCOCC3)c3nc(C)c(Cc4ccc(Cl)cc4F)n3n2)n[nH]1 [gandotinib]
Procedure, shortened: as §1

[17] = compound: Cc1cc(Nc2cc(N3CCN(C)CC3)nc(Sc3ccc(NC(=O)C4CC4)cc3)n2)n[nH]1 [tozasertib]
Procedure, shortened: as §1

[18] = compound: Cc1cc(SCc2sc(-c3ccc(C(F)(F)F)cc3)nc2C)ccc1OCC(=O)O
Procedure, shortened: as §1

[19] = compound: Cc1ccc(-n2nc(C(C)(C)C)cc2NC(=O)Nc2ccc(OCCN3CCOCC3)c3ccccc23)cc1 [doramapimod]
Procedure, shortened: as §1

[20] = compound: Cc1ccc(C(=O)N(CCCN)[C@@H](c2nc3cc(Cl)ccc3c(=O)n2Cc2ccccc2)C(C)C)cc1 [ispinesib]
Procedure, shortened: as §1

Chain of UniProt Q96DT5 (Q96DT5 whole entry, looked up): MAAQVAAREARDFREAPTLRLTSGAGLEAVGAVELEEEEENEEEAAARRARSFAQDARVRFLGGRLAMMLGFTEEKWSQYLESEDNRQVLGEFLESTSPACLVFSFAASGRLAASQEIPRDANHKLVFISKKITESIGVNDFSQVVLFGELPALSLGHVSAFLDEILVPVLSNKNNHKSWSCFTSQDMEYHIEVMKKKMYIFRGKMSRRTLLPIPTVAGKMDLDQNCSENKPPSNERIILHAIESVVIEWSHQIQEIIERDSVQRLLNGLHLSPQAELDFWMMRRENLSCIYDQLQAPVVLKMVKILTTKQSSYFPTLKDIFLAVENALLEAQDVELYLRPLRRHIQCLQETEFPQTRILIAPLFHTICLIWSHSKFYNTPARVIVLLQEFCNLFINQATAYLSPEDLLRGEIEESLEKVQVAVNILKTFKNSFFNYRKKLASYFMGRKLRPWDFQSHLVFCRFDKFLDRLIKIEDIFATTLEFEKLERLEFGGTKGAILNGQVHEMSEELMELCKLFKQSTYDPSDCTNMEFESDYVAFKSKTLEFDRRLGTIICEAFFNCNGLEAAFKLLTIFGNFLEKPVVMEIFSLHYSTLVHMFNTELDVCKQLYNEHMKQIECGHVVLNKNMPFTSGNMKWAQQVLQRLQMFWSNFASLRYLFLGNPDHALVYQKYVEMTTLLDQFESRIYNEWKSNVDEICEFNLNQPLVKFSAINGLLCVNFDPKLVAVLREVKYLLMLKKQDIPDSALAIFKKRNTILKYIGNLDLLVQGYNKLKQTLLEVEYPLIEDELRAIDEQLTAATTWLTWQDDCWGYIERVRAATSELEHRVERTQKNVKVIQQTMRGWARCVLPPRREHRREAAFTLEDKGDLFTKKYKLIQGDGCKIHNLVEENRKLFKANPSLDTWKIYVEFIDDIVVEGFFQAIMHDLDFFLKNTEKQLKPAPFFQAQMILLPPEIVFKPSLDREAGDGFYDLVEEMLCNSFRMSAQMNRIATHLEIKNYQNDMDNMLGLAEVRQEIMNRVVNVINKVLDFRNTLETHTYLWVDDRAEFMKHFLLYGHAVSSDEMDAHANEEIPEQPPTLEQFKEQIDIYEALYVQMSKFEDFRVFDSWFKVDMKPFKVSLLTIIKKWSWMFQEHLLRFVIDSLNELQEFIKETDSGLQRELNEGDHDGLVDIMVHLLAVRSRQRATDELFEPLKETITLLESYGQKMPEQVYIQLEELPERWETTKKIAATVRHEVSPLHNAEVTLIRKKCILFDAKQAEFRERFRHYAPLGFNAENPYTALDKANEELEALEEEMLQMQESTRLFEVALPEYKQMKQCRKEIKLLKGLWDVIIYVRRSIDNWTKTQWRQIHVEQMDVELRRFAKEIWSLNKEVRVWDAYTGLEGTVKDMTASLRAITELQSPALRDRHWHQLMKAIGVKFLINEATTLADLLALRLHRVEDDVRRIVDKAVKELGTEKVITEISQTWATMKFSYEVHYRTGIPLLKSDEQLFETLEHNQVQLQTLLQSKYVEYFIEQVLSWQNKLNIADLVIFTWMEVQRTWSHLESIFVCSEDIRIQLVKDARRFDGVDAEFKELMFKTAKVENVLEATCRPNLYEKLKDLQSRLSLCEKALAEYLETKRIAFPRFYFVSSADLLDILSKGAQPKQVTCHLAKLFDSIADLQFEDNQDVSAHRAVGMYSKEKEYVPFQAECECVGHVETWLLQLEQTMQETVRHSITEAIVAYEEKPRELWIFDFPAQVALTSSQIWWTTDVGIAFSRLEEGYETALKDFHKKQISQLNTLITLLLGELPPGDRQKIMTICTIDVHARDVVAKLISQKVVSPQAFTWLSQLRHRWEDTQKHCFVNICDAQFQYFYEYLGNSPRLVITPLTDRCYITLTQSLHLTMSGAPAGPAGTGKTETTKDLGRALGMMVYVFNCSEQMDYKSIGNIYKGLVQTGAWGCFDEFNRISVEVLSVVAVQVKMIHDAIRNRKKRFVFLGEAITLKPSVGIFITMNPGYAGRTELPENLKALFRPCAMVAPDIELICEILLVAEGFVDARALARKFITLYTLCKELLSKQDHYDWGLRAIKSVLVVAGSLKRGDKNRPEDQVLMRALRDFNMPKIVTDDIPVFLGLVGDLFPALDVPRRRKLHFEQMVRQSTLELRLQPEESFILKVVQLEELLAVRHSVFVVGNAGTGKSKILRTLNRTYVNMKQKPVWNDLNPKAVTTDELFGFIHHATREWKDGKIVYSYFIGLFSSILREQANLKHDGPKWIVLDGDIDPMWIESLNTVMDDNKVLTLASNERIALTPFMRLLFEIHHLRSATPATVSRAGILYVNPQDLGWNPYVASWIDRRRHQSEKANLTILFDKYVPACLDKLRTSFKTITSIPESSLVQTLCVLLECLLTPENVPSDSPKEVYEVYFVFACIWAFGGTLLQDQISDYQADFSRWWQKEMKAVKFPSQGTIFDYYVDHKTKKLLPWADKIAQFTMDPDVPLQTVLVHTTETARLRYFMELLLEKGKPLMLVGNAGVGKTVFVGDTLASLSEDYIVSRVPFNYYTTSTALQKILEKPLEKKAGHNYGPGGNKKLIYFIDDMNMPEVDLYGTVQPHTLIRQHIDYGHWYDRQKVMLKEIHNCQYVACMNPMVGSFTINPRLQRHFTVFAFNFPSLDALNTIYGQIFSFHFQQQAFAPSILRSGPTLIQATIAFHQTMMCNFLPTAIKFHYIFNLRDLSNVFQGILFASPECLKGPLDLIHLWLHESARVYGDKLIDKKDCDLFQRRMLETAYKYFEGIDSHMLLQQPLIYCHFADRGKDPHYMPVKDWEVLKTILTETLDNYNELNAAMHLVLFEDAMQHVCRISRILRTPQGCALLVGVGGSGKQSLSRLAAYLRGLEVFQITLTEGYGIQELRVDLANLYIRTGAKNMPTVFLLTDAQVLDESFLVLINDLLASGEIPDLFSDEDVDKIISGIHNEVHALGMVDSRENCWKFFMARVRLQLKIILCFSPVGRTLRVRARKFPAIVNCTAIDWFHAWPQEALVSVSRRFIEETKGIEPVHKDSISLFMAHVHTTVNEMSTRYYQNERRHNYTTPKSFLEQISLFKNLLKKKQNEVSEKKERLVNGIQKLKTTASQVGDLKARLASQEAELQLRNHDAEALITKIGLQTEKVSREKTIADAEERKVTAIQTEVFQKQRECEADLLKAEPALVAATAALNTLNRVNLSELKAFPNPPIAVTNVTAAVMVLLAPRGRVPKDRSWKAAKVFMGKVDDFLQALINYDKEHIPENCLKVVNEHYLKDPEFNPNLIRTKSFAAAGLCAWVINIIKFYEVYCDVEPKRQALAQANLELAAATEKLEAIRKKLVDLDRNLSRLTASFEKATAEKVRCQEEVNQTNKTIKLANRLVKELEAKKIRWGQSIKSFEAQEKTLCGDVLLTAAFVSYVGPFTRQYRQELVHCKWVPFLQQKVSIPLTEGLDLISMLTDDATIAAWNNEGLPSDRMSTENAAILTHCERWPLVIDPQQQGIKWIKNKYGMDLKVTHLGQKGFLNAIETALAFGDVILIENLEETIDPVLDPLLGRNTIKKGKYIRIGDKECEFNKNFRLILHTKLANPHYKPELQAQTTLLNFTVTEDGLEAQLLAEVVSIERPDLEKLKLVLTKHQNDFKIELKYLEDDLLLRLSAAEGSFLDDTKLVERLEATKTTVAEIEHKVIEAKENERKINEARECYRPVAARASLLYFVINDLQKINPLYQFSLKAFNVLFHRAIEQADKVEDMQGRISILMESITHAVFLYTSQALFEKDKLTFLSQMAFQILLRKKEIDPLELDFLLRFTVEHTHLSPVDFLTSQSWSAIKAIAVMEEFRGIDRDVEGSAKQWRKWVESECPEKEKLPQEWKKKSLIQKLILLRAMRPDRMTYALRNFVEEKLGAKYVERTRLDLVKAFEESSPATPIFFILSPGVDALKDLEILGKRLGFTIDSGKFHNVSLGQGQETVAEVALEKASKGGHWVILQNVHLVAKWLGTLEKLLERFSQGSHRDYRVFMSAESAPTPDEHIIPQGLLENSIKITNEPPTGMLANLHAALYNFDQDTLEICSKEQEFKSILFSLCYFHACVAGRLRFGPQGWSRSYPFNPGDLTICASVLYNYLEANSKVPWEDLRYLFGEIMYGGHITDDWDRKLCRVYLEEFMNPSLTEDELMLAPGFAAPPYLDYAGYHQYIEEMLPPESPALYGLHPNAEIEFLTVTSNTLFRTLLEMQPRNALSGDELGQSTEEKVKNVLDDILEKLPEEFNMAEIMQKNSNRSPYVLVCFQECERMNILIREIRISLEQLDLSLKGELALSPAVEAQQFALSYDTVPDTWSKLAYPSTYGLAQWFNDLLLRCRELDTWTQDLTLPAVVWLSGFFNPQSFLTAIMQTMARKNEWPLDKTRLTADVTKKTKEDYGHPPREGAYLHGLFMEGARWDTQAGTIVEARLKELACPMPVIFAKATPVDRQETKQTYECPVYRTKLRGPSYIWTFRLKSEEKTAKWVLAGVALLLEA
Chain of UniProt Q16254 (Q16254 whole entry, looked up): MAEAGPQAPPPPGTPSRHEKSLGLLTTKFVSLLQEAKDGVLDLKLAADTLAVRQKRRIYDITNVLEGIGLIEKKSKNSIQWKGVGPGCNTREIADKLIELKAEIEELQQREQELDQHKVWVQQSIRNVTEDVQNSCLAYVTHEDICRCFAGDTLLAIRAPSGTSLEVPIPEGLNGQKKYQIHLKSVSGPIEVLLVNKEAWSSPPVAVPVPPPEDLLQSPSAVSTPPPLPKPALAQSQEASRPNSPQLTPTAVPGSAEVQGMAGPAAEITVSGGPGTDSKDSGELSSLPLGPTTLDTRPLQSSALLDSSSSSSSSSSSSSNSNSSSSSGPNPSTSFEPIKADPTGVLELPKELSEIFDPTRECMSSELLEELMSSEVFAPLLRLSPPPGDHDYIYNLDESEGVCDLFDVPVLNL
Chain of UniProt P98173 (P98173 whole entry, looked up): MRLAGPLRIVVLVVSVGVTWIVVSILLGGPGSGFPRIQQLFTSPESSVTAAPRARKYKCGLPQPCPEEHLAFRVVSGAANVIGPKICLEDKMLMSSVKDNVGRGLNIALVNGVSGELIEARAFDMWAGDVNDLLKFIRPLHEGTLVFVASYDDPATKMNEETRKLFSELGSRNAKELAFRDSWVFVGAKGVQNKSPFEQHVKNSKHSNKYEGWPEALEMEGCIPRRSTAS

DYNC1I2 isoform 5 (UniProt Q13409) was tested, and the log2 fold change [1] was 0.012, the log2 fold change [2] was 0.003 and the log2 fold change [3] was 0.025. The log2 fold change [4] was 0.025, the log2 fold change [5] was -0.051 and the log2 fold change [6] was 0. For the same target, the log2 fold change [7] was -0.003, the log2 fold change [8] was 0.004 and the log2 fold change [9] was 0.021. It also gave a log2 fold change [10] of 0.035, a log2 fold change [11] of 0.026 and a log2 fold change [12] of 0.055. The log2 fold change [13] was -0.035, the log2 fold change [14] was -0.007 and the log2 fold change [15] was 0.019. The log2 fold change [16] was 0.027, the log2 fold change [17] was -0.022 and the log2 fold change [18] was -0.007. It also gave a log2 fold change [19] of -0.011 and a log2 fold change [20] of 0.028.

DHX36 (UniProt Q9H2U1) showed a log2 fold change [1] of 0.04, a log2 fold change [2] of 0.119 and a log2 fold change [3] of 0.024. For the same target, the log2 fold change [4] was 0.017, the log2 fold change [5] was 0.025 and the log2 fold change [6] was 0.017. The log2 fold change [7] was -0.127, the log2 fold change [8] was 0.059 and the log2 fold change [9] was 0.025. It also gave a log2 fold change [10] of -0.038, a log2 fold change [11] of -0.071 and a log2 fold change [12] of -0.101. For the same target, the log2 fold change [13] was -0.062, the log2 fold change [14] was 0.2 and the log2 fold change [15] was -0.029. It also gave a log2 fold change [16] of 0.069, a log2 fold change [17] of -0.047 and a log2 fold change [18] of 0.045. The log2 fold change [19] was 0.051 and the log2 fold change [20] was -0.081.

In the case of FAM3A (UniProt P98173), the log2 fold change [1] was -0.057, the log2 fold change [2] was -0.022 and the log2 fold change [3] was 0.005. For the same target, the log2 fold change [4] was 0.007, the log2 fold change [5] was 0.044 and the log2 fold change [6] was -0.021. It also gave a log2 fold change [7] of 0.04, a log2 fold change [8] of 0.066 and a log2 fold change [9] of 0.067. The log2 fold change [10] was 0.055, the log2 fold change [11] was 0.01 and the log2 fold change [12] was -0.071. It also gave a log2 fold change [13] of 0.07, a log2 fold change [14] of 0.01 and a log2 fold change [15] of 0.006. For the same target, the log2 fold change [16] was 0.014, the log2 fold change [17] was -0.025 and the log2 fold change [18] was -0.075. The log2 fold change [19] was 0.009 and the log2 fold change [20] was -0.065.

DNAH11 (UniProt Q96DT5) was tested, and the log2 fold change [1] was 0, the log2 fold change [2] was 0.047 and the log2 fold change [3] was 0.04. It also gave a log2 fold change [4] of 0.03, a log2 fold change [5] of -0.025 and a log2 fold change [6] of -0.137. For the same target, the log2 fold change [7] was -0.002, the log2 fold change [8] was -0.203 and the log2 fold change [9] was 0.216. It also gave a log2 fold change [10] of 0.552, a log2 fold change [11] of -0.054 and a log2 fold change [12] of 0.071. For the same target, the log2 fold change [13] was 0.062, the log2 fold change [14] was 0.695 (active) and the log2 fold change [15] was 0.073. For the same target, the log2 fold change [16] was 0.104, the log2 fold change [17] was -0.165 and the log2 fold change [18] was -0.069. It also gave a log2 fold change [19] of 0.037 and a log2 fold change [20] of -0.125.

DTNBP1 (UniProt Q96EV8) was tested, and the log2 fold change [1] was -0.033, the log2 fold change [2] was -0.115 and the log2 fold change [3] was -0.009. The log2 fold change [4] was -0.068, the log2 fold change [5] was -0.003 and the log2 fold change [6] was 0.004. It also gave a log2 fold change [7] of 0.018, a log2 fold change [8] of 0.044 and a log2 fold change [9] of -0.041. It also gave a log2 fold change [10] of 0.073, a log2 fold change [11] of 0.093 and a log2 fold change [12] of 0. The log2 fold change [13] was 0.079, the log2 fold change [14] was -0.014 and the log2 fold change [15] was -0.012. The log2 fold change [16] was -0.104, the log2 fold change [17] was -0.034 and the log2 fold change [18] was 0.022. It also gave a log2 fold change [19] of -0.009 and a log2 fold change [20] of -0.073.

In the case of DMXL1 (UniProt Q9Y485), the log2 fold change [1] was 0.023, the log2 fold change [2] was 0.046 and the log2 fold change [3] was -0.008. It also gave a log2 fold change [4] of -0.012, a log2 fold change [5] of -0.003 and a log2 fold change [6] of 0.02. For the same target, the log2 fold change [7] was -0.029, the log2 fold change [8] was -0.003 and the log2 fold change [9] was -0.02. The log2 fold change [10] was -0.015, the log2 fold change [11] was -0.012 and the log2 fold change [12] was -0.092. The log2 fold change [13] was 0.002, the log2 fold change [14] was 0.048 and the log2 fold change [15] was -0.011. For the same target, the log2 fold change [16] was -0.013, the log2 fold change [17] was -0.03 and the log2 fold change [18] was 0. For the same target, the log2 fold change [19] was 0.047 and the log2 fold change [20] was -0.217.

Target EXOC8 (UniProt Q8IYI6) has a log2 fold change [1] of 0.005, a log2 fold change [2] of -0.044 and a log2 fold change [3] of 0.056. It also gave a log2 fold change [4] of -0.072, a log2 fold change [5] of 0.014 and a log2 fold change [6] of 0.038. It also gave a log2 fold change [7] of -0.047, a log2 fold change [8] of -0.003 and a log2 fold change [9] of -0.054. The log2 fold change [10] was -0.156, the log2 fold change [11] was -0.062 and the log2 fold change [12] was -0.32 (active). For the same target, the log2 fold change [13] was 0.109, the log2 fold change [14] was 0.053 and the log2 fold change [15] was 0.004. The log2 fold change [16] was -0.203, the log2 fold change [17] was 0.048 and the log2 fold change [18] was 0.063. For the same target, the log2 fold change [19] was 0.007 and the log2 fold change [20] was -0.364 (active).

E2F4 (UniProt Q16254) showed a log2 fold change [1] of -0.024, a log2 fold change [2] of -0.034 and a log2 fold change [3] of 0.042. The log2 fold change [4] was 0.006, the log2 fold change [5] was -0.056 and the log2 fold change [6] was -0.098. It also gave a log2 fold change [7] of 0.003, a log2 fold change [8] of 0.059 and a log2 fold change [9] of 0.047. It also gave a log2 fold change [10] of 0.044, a log2 fold change [11] of 0.04 and a log2 fold change [12] of -0.029. For the same target, the log2 fold change [13] was 0.024, the log2 fold change [14] was -0.095 and the log2 fold change [15] was 0.027. For the same target, the log2 fold change [16] was -0.034, the log2 fold change [17] was 0.086 and the log2 fold change [18] was -0.019. The log2 fold change [19] was 0.024 and the log2 fold change [20] was -0.103.
